These results are taken from PubChem BioAssay AID589 (National Center for Advancing Translational Sciences (NCATS), 2007).

Screen size: about 59,000 compounds; about 6,200 (11%) were called active. About 9% were inconclusive and are not listed. Rule as the data show it: active = max dye-equivalent concentration above about 10 nM; inconclusive = mostly about 1.1 nM to 9.6 nM; inactive = weaker than that. For the sample, actives were picked, then their nearest neighbours and some compounds at random.

The test can be described thus: qHTS Assay for Spectroscopic Profiling in 4-MU Spectral Region. The following applies: compound autofluorescence, 340/450 nm, 4-MU equivalents; active compounds read high. Summed up: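 Compounds in 100 mM Tris, pH 8.0, sat 15 min at room temperature before fluorescence was read at 340 nm excitation/450 nm emission; a per-plate six-point 4-MU standard curve converted signals to dye-equivalent concentration at each compound concentration.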
Consider `O=C(CNCCO)NC12CC3CC(CC(C3)C1)C2`, for which the max dye-equivalent concentration entry is “inactive”.

Consider `Cc1c(NC(=O)C(C)OC(=O)c2cc3c4ccccc4n(C)c3s2)c(=O)n(-c2ccccc2)n1C` (stereo not drawn), for which the max dye-equivalent concentration is 110 nM (active).

Regarding `O=C(O)CN(Cc1ccco1)S(=O)(=O)c1ccc(F)cc1`, the max dye-equivalent concentration result is “inactive”.

As for `Cn1c(-c2ccc(F)cc2)cnc1SCC(=O)NCc1ccco1`, the max dye-equivalent concentration entry is “inactive”.

With `CCOC(=O)N1CCN(C(=O)c2ccc3nc4cc(Cl)ccc4c(=O)n3c2)CC1`, the max dye-equivalent concentration was 1300 nM (active).

Turning to `O=C(COC(=O)c1ccc(Oc2ccccc2)cc1)Nc1nnc(-c2ccccc2)o1`, the max dye-equivalent concentration result was “inactive”.

`CCOC(=O)c1cc(C)sc1NC(=O)C1CCC1`: the max dye-equivalent concentration entry is “inactive”.

As for `CCC[C@H]1C(=O)N2C(N(C)C)=Nc3ccc(C)cc3N2C1=O`, the max dye-equivalent concentration result was “inactive”.

On to `Cc1cc(NC(=O)COC(=O)c2ccc(F)c(S(=O)(=O)N3CCOCC3)c2)no1`, for which the max dye-equivalent concentration entry was “inactive”.

Take `CCOc1cccc(-c2nnc3sc(COc4ccc(OC)cc4)nn23)c1`: the max dye-equivalent concentration entry was “inactive”.

`Cc1cc(N2C(=O)c3ccc(C(=O)NCc4ccccc4)cc3C2=O)no1`: the max dye-equivalent concentration result was “inactive”.

`CCOC(=O)N1CCC(NC(=O)Cc2cn(C)c3ccccc23)CC1`: the max dye-equivalent concentration entry is “inactive”.

On to `CCN(CC)S(=O)(=O)c1cccc(C(=O)Nc2cc(C)nn2-c2nc(C)cc(C)n2)c1`, for which the max dye-equivalent concentration result was “inactive”.

For `O=S(=O)(NCc1cccnc1)c1ccc(Br)s1`, the max dye-equivalent concentration result was “inactive”.

Turning to `CCOC(=O)c1c(C)[nH]c(C)c1C(=O)CSc1nc(N)cc(N)n1`, the max dye-equivalent concentration result was “inactive”.

In the case of `Cc1cc(Cl)c(S(=O)(=O)NCC2CCCO2)cc1OCC(N)=O` (stereo not drawn), the max dye-equivalent concentration result is “inactive”.

For the compound `CC(C)CCNc1nc(N2CCCC2)c2c(c1C#N)CCN(C)C2`, the max dye-equivalent concentration is 24 nM (active).

Turning to `Cc1cccc2cc(C#N)c(N3CCCC3)nc12`, the max dye-equivalent concentration was 42 nM (active).

As to `CCn1c(=N)n(CC(=O)c2cccc(OC)c2)c2ccccc21`, the max dye-equivalent concentration entry was “inactive”.

For the compound `CCOC(=O)c1c(-n2cnnn2)sc(C)c1C`, the max dye-equivalent concentration entry is “inactive”.

As for `Cc1cccc(N(CC(O)CN(C)C)S(=O)(=O)c2ccccc2)c1` (stereo not drawn), the max dye-equivalent concentration result is “inactive”.

As for `COc1ccc2nc(NC3=NCN(CC4CCCO4)CN3)nc(C)c2c1` (stereo not drawn), the max dye-equivalent concentration is 92 nM (active).

As to `CC(=O)N=c1ncn(CC(COC(C)=O)OC(C)=O)c2nc[nH]c12` (stereo not drawn), the max dye-equivalent concentration entry was “inactive”.

On to `CCOCCCNS(=O)(=O)Cc1ccccc1`, for which the max dye-equivalent concentration entry was “inactive”.

Regarding `Cn1c2c(c(=O)n(C)c1=O)C(c1ccc(O)cc1)Nc1ccccc1O2` (stereo not drawn), the max dye-equivalent concentration result was “inactive”.

Regarding `CN(C)CCNC(CC(=O)Nc1ccc(Cl)c(Cl)c1)C(=O)O` (stereo not drawn), the max dye-equivalent concentration result was “inactive”.

As to `COCCn1c(=O)c(-c2cc(F)cc(F)c2)nc2cnc(N3CCNCC3)nc21`, the max dye-equivalent concentration is 350 nM (active).

Consider `COCCNC(=O)c1ccccc1-c1nc(-c2ccccc2Cl)no1`, for which the max dye-equivalent concentration result was “inactive”.
